# Test results from PubChem BioAssay AID588382 (National Center for Advancing Translational Sciences (NCATS), 2011).
# Screen size: about 1,300 compounds; about 150 (12%) were called active. Inconclusive results (about 30%) are left out. Calls come from the whole dose curve; as a rule, active = well fitted cell-killing curve with a large enough effect; inconclusive = small, poorly fitted or top-dose-only effect, or effect the other way; inactive = flat fitted curve, though single readings scatter. The full list was thinned out, with actives kept by preference.
# Assay: qHTS of small molecules that selectively kill Giardia lamblia: Hit Validation in HepG2 cytotox;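 note: compound exposure lasted overnight at 37 deg C; nearly all actives have a fitted effect of over 55% in size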;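 for activity change, negative = cytotoxicity: viability measured as cellular ATP by ATPLite luminescence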
# Details: cell viability; Potency: HepG2 cytotoxicity; series mostly up to 38.3 µM; activity change, negative = cytotoxicity: at the top concentration
# Outline: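 Counterscreen cytotoxicity: ATPLite luminescence (15 min, room temperature) measured in HepG2 cells exposed overnight at 37 deg C to pin-transferred compound (23 nL) after overnight pre-incubation.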
# % is set by controls: 0 for no effect and ±100 for the full control effect; potency is the fitted concentration of half-maximal effect.
SMILES,"activity change, negative = cytotoxicity",Potency
O=[N+]([O-])c1ccc(CN2CCN(c3ccc(Cl)cc3)CC2)o1,2.99% (inactive),
O=C(COC(=O)c1ccccc1)Nc1ncc([N+](=O)[O-])s1,16.8% (inactive),
COc1cc(N=Nc2c(C)n(C)n(-c3ccccc3)c2=O)ccc1N,0.604% (inactive),
O=c1c(-c2ccc(F)cc2)coc2cc(O)ccc12,-1.17% (inactive),
N#Cc1sc(NCc2cccc(Cl)c2)nc1Cl,-3.86% (inactive),
CN1CCN(c2ccc(NC(=O)c3ccc([N+](=O)[O-])o3)cc2Cl)CC1,,3.69 µM (active)
CCOC(=O)c1c(C)[nH]c(C)c1S(=O)(=O)N1CCN(c2ccc([N+](=O)[O-])cc2)CC1,10.8% (inactive),
C=C1C=C(C)n2ncc(C(=O)Nc3ccc(C)cn3)c2N1,-8.35% (inactive),
COc1ccc(-n2nc([N+](=O)[O-])c(=NC3CCN(Cc4ccccc4)CC3)n2O)cc1,19.3% (inactive),
CCOC(=O)c1c(C)[nH]c2c1-c1ccccc1C(=O)C2=O,,2.61 µM (active)
CCc1cccc(NC(=O)CCCSc2nc3ccccc3[nH]2)c1,,16.5 µM (active)
O=C(CN(C1CCCCC1)S(=O)(=O)c1ccc(F)cc1)NCC1CCCO1 (stereo not drawn),,4.65 µM (active)
CC(Oc1cccnc1[N+](=O)[O-])C(=O)Nc1cccc(Cl)c1 (stereo not drawn),9.9% (inactive),
Cc1ncc([N+](=O)[O-])n1CCOC(=O)c1ccccc1,12.9% (inactive),
CCC(=O)N1CCN(c2ccccc2NC(=O)c2ccc([N+](=O)[O-])o2)CC1,-5.48% (inactive),
CC(NC(=O)c1ccc(N(C)C)c([N+](=O)[O-])c1)c1ccc(-n2ccnc2)cc1 (stereo not drawn),-5.39% (inactive),
COc1ccc(N2CCCC2)c(NC(=O)c2ccc([N+](=O)[O-])o2)c1,14% (inactive),
Clc1ccc2c(N/N=C/c3cccc(Br)c3)ccnc2c1,,11.7 µM (active)
Clc1ccc2c(N/N=C/c3ccccc3Br)ccnc2c1,,14.7 µM (active)
COCCn1c(C)cc(C(=O)COc2cccnc2[N+](=O)[O-])c1C,4.96% (inactive),
CCOC(=O)c1ccc(NS(C)(=O)=O)cc1,10.8% (inactive),

SMILES,"activity change, negative = cytotoxicity",Potency
Cc1ccc(S(=O)(=O)N2[C@@H](c3ccc(Cl)cc3)C(C(=O)O)=CC[C@H]2c2ccc(Cl)c(Cl)c2)cc1,-5.73% (inactive),
O=C1NC(=O)/C(=C\c2ccc(Oc3ccc([N+](=O)[O-])cn3)cc2)S1,-15.5% (inactive),
CC(=O)NC(Cc1ccccc1F)C(=O)NC1CCN(c2ncccc2[N+](=O)[O-])CC1 (stereo not drawn),6.4% (inactive),
Cc1ccc(NC(=S)NNc2ccc([N+](=O)[O-])cc2S(=O)(=O)Nc2ccccc2C(=O)O)cc1C,9.64% (inactive),
Cc1nc2cc(NC(=O)c3ccc([N+](=O)[O-])s3)ccc2s1,-18.7% (inactive),
COc1ccc(S(=O)(=O)N2CCCCC2)cc1NC(=O)c1ccc([N+](=O)[O-])o1,,3.29 µM (active)
Cc1cccnc1NC(=O)c1ccc([N+](=O)[O-])o1,5.86% (inactive),
CCOC(=O)N1CCN(C(=O)c2ccc(Cl)c(NC(=O)c3cccs3)c2)CC1,17.8% (inactive),
CCOC(=O)c1cc([N+](=O)[O-])sc1NC(=O)CC,1.07% (inactive),
CCOC(=O)c1nc(C(=O)NCc2ccc(C)cc2)nc2ccccc12,18.3% (inactive),
Cc1cc(N2CCN(C)CC2)nc2ccc(NC(=S)N3CCN(c4ccc(Cl)cc4)CC3)cc12,-17.9% (inactive),
CC(NC(=O)COc1cccnc1[N+](=O)[O-])c1ccc(F)cc1 (stereo not drawn),20.7% (inactive),
COc1ccc(CNC(=O)COc2cccnc2[N+](=O)[O-])cc1,15.6% (inactive),
O=C(Nc1nc2c(Cl)cccc2s1)c1ccc([N+](=O)[O-])o1,-7.01% (inactive),
CC(=O)NC(Cc1cccc(F)c1)C(=O)NC1CCN(c2ncccc2[N+](=O)[O-])CC1 (stereo not drawn),25.4% (inactive),
COc1ccccc1-n1cc2c([N+](=O)[O-])cc([N+](=O)[O-])cc2n1,11.2% (inactive),
CC12CCC(C(=O)Nc3ncc([N+](=O)[O-])s3)(OC1=O)C2(C)C (stereo not drawn),-9.04% (inactive),
COc1ccccc1C(=O)NC(=O)OCCn1c(C)cnc1[N+](=O)[O-],13.5% (inactive),
O=C(Nc1ccc(N2CCCCC2)cc1)c1ccc([N+](=O)[O-])o1,,13.1 µM (active)
Cc1ccc(CCN=c2c([N+](=O)[O-])nn(-c3ccccc3)n2O)cc1,-4.07% (inactive),
Cc1ccc(C)c(Sc2ccc(NC(=O)CCl)cc2)c1,-24.4% (inactive),

SMILES,"activity change, negative = cytotoxicity",Potency
Cc1nc2c(ccc3nc(NC(=O)c4ccc5c(c4)OCCO5)sc32)s1,,1.85 µM (active)
O=[N+]([O-])c1ccc(CSc2nnc(-c3cnccn3)o2)cc1,-9% (inactive),
N/C(=N\OC(=O)c1ccc(Cl)cc1[N+](=O)[O-])c1ccccn1,-18.8% (inactive),
O=[n+]1c2c(n([O-])c3cc(Cl)ccc31)CCCC2,5.34% (inactive),
CCS(=O)(=O)CCn1c([N+](=O)[O-])cnc1C,23.2% (inactive),
O=C1NC(=S)S/C1=C\C=C\c1ccc([N+](=O)[O-])o1,,3.29 µM (active)
COc1ccccc1C1OC2=C(Nc3ccc([N+](=O)[O-])cc3N2)C1=O (stereo not drawn),5.53% (inactive),
O=C(O)c1cc2ccccc2c(N=Nc2cccnc2)c1O,17.4% (inactive),
COc1ccccc1NC(=O)COc1cccnc1[N+](=O)[O-],0.838% (inactive),
CC(=O)c1c(COC(=O)c2ccccc2Cl)nc2ccccc2[n+]1[O-],21.4% (inactive),
Cc1nc2ccccc2n1/N=C/c1ccc([N+](=O)[O-])s1,,16.5 µM (active)
COc1nn(C(C)C(=O)N2N=C(C(F)F)CC2(O)C(F)F)cc1[N+](=O)[O-] (stereo not drawn),10.4% (inactive),
CC(=O)c1c(C)n([O-])c2cc(C)ccc2[n+]1=O,10.2% (inactive),
Cc1ccc(C2=NCCn3c2c2ccc([N+](=O)[O-])cc2[n+]3[O-])cc1,9.71% (inactive),
[O-][n+]1c2cc(C(F)(F)F)ccc2c2n1CCN=C2c1ccc(Cl)cc1,6.18% (inactive),
O=C(COc1cccnc1[N+](=O)[O-])Nc1ccc(F)cc1,4.27% (inactive),
CC(C)(C)C(=O)N1CCN(c2ccc(NC(=O)c3ccc([N+](=O)[O-])o3)cc2)CC1,,6.56 µM (active)
COc1ccc(-c2cc3ccccc3oc2=O)cc1NC(=O)c1ccc([N+](=O)[O-])o1,-15.1% (inactive),
COc1cc2sc(-c3ccccc3OC)c(-c3ccc(O)cc3)c2cc1OC,-0.122% (inactive),
Cc1ccc(S(=O)(=O)N2[C@@H](c3ccccc3F)C(C(=O)O)=CC[C@H]2c2cccc(C)c2)cc1,14.1% (inactive),
Cc1ncc([N+](=O)[O-])n1CCOC(=O)c1cc(Cl)cc(Cl)c1N,19.6% (inactive),
